Screening data deposited in PubChem BioAssay by National Center for Advancing Translational Sciences (NCATS).
D2 ag-1: Beta-Arrestin HTS for Positive Allosteric Modulators of the Human D2 Dopamine Receptor: Agonists; 0.084% of 360,000 active; D(2) dopamine receptor (Homo sapiens), P14416; AID 624465, 2012; DiscoveRx PathHunter D2 beta-arrestin, luminescence, 90 min; 100% = 57 uM dopamine signal; activation, % (concentration not given with the values); in the data active = activation above about 40%; inconclusive = between about 15% and that limit
Target sequence (P14416 whole entry, looked up): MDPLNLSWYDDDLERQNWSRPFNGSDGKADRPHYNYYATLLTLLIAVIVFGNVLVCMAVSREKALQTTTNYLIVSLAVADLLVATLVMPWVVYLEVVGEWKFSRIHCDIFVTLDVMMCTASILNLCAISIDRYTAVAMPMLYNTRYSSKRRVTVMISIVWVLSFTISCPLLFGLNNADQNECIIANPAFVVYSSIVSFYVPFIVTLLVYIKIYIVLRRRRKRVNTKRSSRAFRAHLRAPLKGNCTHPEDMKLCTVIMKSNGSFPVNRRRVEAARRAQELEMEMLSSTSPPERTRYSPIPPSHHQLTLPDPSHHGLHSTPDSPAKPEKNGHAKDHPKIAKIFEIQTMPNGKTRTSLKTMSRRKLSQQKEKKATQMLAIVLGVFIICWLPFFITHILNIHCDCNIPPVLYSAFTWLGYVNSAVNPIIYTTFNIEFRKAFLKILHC
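DiscoveRx PathHunter D2 beta-arrestin cells (2,100/well) attached overnight, then compound-stimulated 90 min at 37 C in HBSS/10 mM HEPES/0.1% Tween-20 buffer; beta-galactosidase complementation read by luminescence after 1 h at ambient temperature. Dopamine 57 uM final (EC100) as control.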
D2 antag: HTS Assay for Allosteric Antagonists of the Human D2 Dopamine Receptor: Primary Screen for Antagonists. 2% of 340,000 active. AID 485344, 2010. inhibition, % at 10 µM. HEK293 TREx D2 cells, calcium flux, dopamine EC80. D(2) dopamine receptor (Homo sapiens), P14416; in the data active = inhibition above about 30%; inactive = below that, where a call was filed; also: 0% is about no effect
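Cells plated overnight at 30 C with tetracycline; no-wash calcium dye, 30–90 min RT; 10 s baseline; compound pinned; 180 s read; EC80 dopamine added; another 180 s read.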
D2 PAM-1: HTS Assay for Positive Allosteric Modulators of the Human D2 Dopamine Receptor: Primary Screen for Potentiators; HEK293 T-REx D2, calcium flux, EC20 dopamine potentiation; potentiation, % at 10 µM; 0.34% of 340,000 active; AID 485347, 2010;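 active = potentiation over 3 SD above the plate norm, cut at about 30% in these data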; also: 0% is about no effect
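Tetracycline-induced HEK293 T-REx cells force-coupled to calcium signalling expressed D2; compounds were pin-added after a 10 s baseline, read kinetically 180 s, then an EC20 dopamine challenge followed with a further 180 s calcium read.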
D2 ag-2: HTS Assay for Allosteric Agonists of the Human D2 Dopamine Receptor: Primary Screen for Agonists | D(2) dopamine receptor (Homo sapiens), P14416 | HEK293 T-REx D2 cells, calcium flux agonist mode | activation, % at 2 µM | 0.53% of 340,000 active;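 active = activation over 3 SD above normal in the single-dose calcium agonist read, cut at about 30% in these data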; also: 0% is about no effect
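Agonism scored from kinetic calcium signal (1 read/sec, 180 s) following compound pin transfer, after a 10 s baseline. Cells: HEK293 Trex line expressing inducible D2 receptor coupled to calcium, dye-loaded after overnight culture at 30 C.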
D2 PAM-2: Beta-Arrestin HTS for Positive Allosteric Modulators of the Human D2 Dopamine Receptor: Potentiators. 0.23% of 360,000 active. AID 624464, 2012. potentiation, % (no concentration beside the values). D(2) dopamine receptor (Homo sapiens), P14416. DiscoveRx D2 beta-arrestin cells, luminescence, 90 min; 100% = 57 uM dopamine signal; in the data active = potentiation above about 50%; inconclusive = mostly about 30% to 49%
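PathHunter D2 cells, attached overnight at 37 deg C, received compound in DMSO plus dopamine at EC20 (50 nM final) for 90 min at 37 deg C. Beta-arrestin recruitment was read as luminescence after 1 h with detection reagent at ambient temperature.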
D3 arrestin ag: qHTS of D3 Dopamine Receptor Agonist: D3 Dopamine Receptor B-arrestin Agonist Confirmatory Assay; DiscoveRx D3 beta-arrestin cells, luminescence, 90 min; 4% of 2,300 active; Potency, µM (series often up to 76.9 µM), inactives show top-dose activation, most hits filed as activators; shares compounds with D2 ag-2; AID 720506, 2013;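 also: potency is read from the fitted curve at half-maximal effect; 100% = dopamine control response; nearly all actives have a fitted effect of over 70% in size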
D2 ag-3: qHTS of D3 Dopamine Receptor Agonist: D2 Dopamine Receptor B-arrestin Agonist Counterscreen | DiscoveRx PathHunter D2 beta-arrestin, luminescence, 90 min; response scale: percent relative to full dopamine signal | Potency, µM (titrated, usually from 76.9 µM), inactives show at the top dose activation, most hits filed as activators | AID 720507, 2013 | 5.9% of 2,300 active | shares compounds with D2 ag-2; also: potency is read from the fitted curve at half-maximal effect; % of control where 0% means no effect; nearly all actives have a fitted effect of over 70% in size
* = called active by the depositor; ? = inconclusive; · = no result shown. The list is not random: actives were taken first. Their share in the collection is about 2.4%. Unless noted, calls follow the shape of the dose curve; as a rule, active = well fitted activation curve with a large enough effect; inconclusive = small, poorly fitted or top-dose-only effect; inactive = flat fitted curve, though single readings scatter.

SMILES	D2 ag-1	D2 antag	D2 PAM-1	D2 ag-2	D2 PAM-2	D3 arrestin ag	D2 ag-3
Cc1cc(C)n(CCCNC(=O)C2CCC(=O)N(CCc3ccc(Cl)cc3)C2)n1 (configuration not stated)	-1.6	-0.8	5.8	-0.4	-8.3	·	·
COc1ccccc1CN(C)C(=O)CN1CCN(C(=O)c2cccs2)CC1	13.7	29.4	-25.7	72.0*	12.3	9.4%	?
COC(=O)c1cccc(Nc2c(-c3ccc(OC)cc3)nc3nc[nH]n23)c1	·	·	1.9	-0.2	·	·	·
Cc1ccc(S(=O)(=O)NCCc2nnc3ccc(SCc4ccccc4F)nn23)cc1	·	·	-9.4	-0.2	·	·	·
CCOc1ccc(S(=O)(=O)NCCc2csc3nc(-c4cccc(C)c4)nn23)cc1	·	·	0.2	-0.1	·	·	·
CCOC(=O)c1cc2c(=O)n3ccccc3nc2n(CC2CCCO2)c1=NC(=O)c1ccc(F)cc1 (configuration not stated)	·	·	0.5	-0.1	·	·	·
COC(=O)c1ccc(NC(=O)N2CCN(c3nnc(C)c4c(C)n(-c5ccccc5)nc34)CC2)cc1	·	·	-5.3	0.6	·	·	·
Cc1ccccc1C(=O)NNC(=O)c1cc(S(=O)(=O)N2CCOCC2)ccc1C	-2.2	17.1	-1.8	0.7	-3.8	-5.0%	-1.8%
CCOC(=O)c1ccccc1NC(=O)N1CCC(CN2CCCCC2)CC1	·	·	-6.4	1.3	·	·	·
OCCC1CN(CCCc2ccccc2)CCN1Cc1ccccc1 (configuration not stated)	-1.3	40.2*	-28.6	57.3*	-12.4	-2.0%	1.0%
CC(NC(=O)C(=O)N1CCOCC1)C(c1cccs1)N1CCN(c2ccccc2)CC1 (configuration not stated)	0.0	-5.1	-14.8	44.3*	-6.6	-0.5%	6.2%
CCCN(Cc1cc2cc(C)ccc2[nH]c1=O)C(=O)c1cccc(Cl)c1	·	·	9.3	-0.3	·	·	·
O=S(=O)(Cc1ccccc1)N1CCC(N2CCN(c3ccccc3)CC2)CC1	?	88.6*	-18.7	82.6*	-4.1	?	?
CN1C(=O)/C(=C/c2ccc(OC(=O)c3ccco3)cc2)SC1=S	0.4	-13.3	1.6	-3.0	-20.8	·	·
CCOC(=O)C1(Cc2cccc(OC)c2)CCN(Cc2cnc(SC)nc2)CC1	-2.2	92.7*	-18.6	59.0*	2.6	-0.2%	?
CCc1ccc(/C=N/NC(=O)c2nnn(-c3nonc3N)c2C(C)C)cc1	1.1	18.0	9.6	25.8	-5.2	1.1%	0.7%
Cc1cccc(C)c1NC(=O)C[n+]1cc(-c2ccccc2)n2c1CCC2	7.2	28.4	-25.1	75.2*	0.0	-10.3%	12.3%
CCOc1ccc(NC(=O)CN(C)C(=O)C2CSC3(C)CCC(=O)N23)cc1OCC (configuration not stated)	0.7	8.6	-2.5	0.0	-0.5	-2.5%	-0.6%
COc1cc(NC(=O)COC(=O)CCc2cc(OC)c(OC)c(OC)c2)cc(OC)c1	1.0	12.9	5.5	1.4	0.1	·	·
C/C(=N\NC(=O)C12CCC(C)(C(=O)O1)C2(C)C)c1ccccc1O (configuration not stated)	?	82.5*	-29.8	83.3*	-8.9	?	?
O=C(/C=C/c1ccccc1[N+](=O)[O-])NNC(=O)c1ccncc1	-3.4	0.4	0.5	1.4	-5.1	-15.7%	-11.0%
COc1ccc(CNC(=O)c2ccc(CSc3nc4ccncc4n3Cc3ccccc3F)cc2)cc1	·	·	5.4	-0.6	·	·	·
CC(OC(=O)/C=C/c1ccco1)C(=O)NC1CCCCC1C (configuration not stated)	-1.2	4.6	10.7	-0.2	-1.2	-2.1%	-3.5%
Nc1nc(CSc2nnnn2-c2ccccc2)nc(N2CCCc3ccccc32)n1	-2.9	0.1	-6.3	7.8	-11.1	·	·
CCC(C)N(NC(C)=O)c1nc(Cl)nc(NC(C)(C)C)n1 (configuration not stated)	-1.4	11.1	-23.6	80.3*	3.4	-0.6%	-2.6%
SMILES	D2 ag-1	D2 antag	D2 PAM-1	D2 ag-2	D2 PAM-2	D3 arrestin ag	D2 ag-3
Nc1nc(CN2CCN(c3cccc(Cl)c3)CC2)nc(N2CCCc3ccccc32)n1	?	70.4*	-16.2	42.1*	29.4	16.4%	?
COc1ccc2oc(-c3ccc(C)c(NC(=O)c4ccc5c(c4)OCCO5)c3)nc2c1	·	·	0.9	-0.2	·	·	·
COc1cccc(N2CC(=O)N(NC(=O)CSc3nc(C)cc(C)c3C#N)CC2=O)c1	-4.2	18.9	-12.5	43.3*	-2.2	-11.6%	-3.3%
O=C(CN1CCN(c2ccccn2)CC1)Nc1ccccc1C(=O)Nc1ccccc1	2.1	-6.3	9.3	1.1	11.6	·	·
COc1ccc(OC)c(S(=O)(=O)N2CC=C(c3c(C)n(CC(=O)N4CCCC4)c4ccccc34)CC2)c1	·	·	-1.3	0.5	·	·	·
Cc1ccc(-c2nn(Cc3ccccc3)cc2C(=O)NCC2CCCO2)cc1 (configuration not stated)	-3.1	3.6	8.6	-2.0	-12.4	·	·
COc1ccc(Cl)cc1NC(=O)Cn1cc(C(=O)c2ccncc2)c(=O)c2cc(C)ccc21	·	·	-26.9	1.0	·	·	·
c1ccc(Cc2noc(CN3CCN(CCOc4ccccc4)CC3)n2)cc1	1.7	55.5*	-24.7	62.9*	-6.4	?	20.6%
CC(C)(C)OC(=O)N1CCC(CNC(=O)c2ccc(F)cc2)CC1	2.7	4.5	-20.5	32.2*	-4.2	-5.8%	1.3%
Cc1cc(C)c(NC(=O)c2sc3nc4c(cc3c2N)C(=O)CC(C)(C)C4)c(C)c1	0.6	5.2	-9.6	44.2*	-6.7	-4.6%	0.9%
CCOC(=O)C1(CCOC)CCN(Cc2cccc(OCc3ccccc3)c2)CC1	0.6	36.9*	-20.4	63.4*	-3.5	-0.1%	24.8%
CCN1CCN(CCC(=O)Nc2cc(C)ccc2C)CC1	1.6	20.8	5.9	0.1	-4.2	·	·
